# Experimental data taken from the supplement of paper PMC13380429.
# Columns and labels:
# [1] = test system: Vero E6 infected with SARS-CoV-2; test: morphology score (similarity to uninfected cells); higher = more like uninfected cells; settings: 24 h
# [2] = test system: Vero E6 infected with SARS-CoV-2; test: SARS-CoV-2 infection rate relative to infected DMSO; higher = more infection, active = 60 or less; settings: 24 h
smiles,measurement,setting,value
COc1ccc(CNC(=O)c2sc3nc(C)cc(C)c3c2N)cc1 (10 µM),morphology score,[1],-0.0124
same,SARS-CoV-2 infection rate,[2],104% (inactive)
Nc1ccc(-c2nc3ccc(-c4nc5ccc(N)cc5[nH]4)cc3[nH]2)cc1 (10 µM),morphology score,[1],-0.218
same,SARS-CoV-2 infection rate,[2],108% (inactive)
CC(CNC(=O)c1cccnc1)NC(=O)c1cccnc1 (stereo not drawn) [nicaraven] (10 µM),morphology score,[1],-0.02
same,SARS-CoV-2 infection rate,[2],114% (inactive)
Fc1ccc(C(OCCN2CCN(CCCc3ccccc3)CC2)c2ccc(F)cc2)cc1 [vanoxerine] (0.833333 µM),morphology score,[1],0.275
same,SARS-CoV-2 infection rate,[2],86% (inactive)
O=C(O)c1cc(O)c2c(c1)[C@H]([C@H]1c3cc(C(=O)O)cc(O)c3C(=O)c3c(O[C@@H]4O[C@H](CO)[C@@H](O)[C@H](O)[C@H]4O)cccc31)c1cccc(O[C@@H]3O[C@H](CO)[C@@H](O)[C@H](O)[C@H]3O)c1C2=O [sennoside-A] (10 µM),morphology score,[1],-0.287
same,SARS-CoV-2 infection rate,[2],113% (inactive)
CCCCc1nc2cc(/C=C/C(=O)NO)ccc2n1CCN(CC)CC (10 µM),morphology score,[1],-0.146
same,SARS-CoV-2 infection rate,[2],109% (inactive)
Cc1nc2c(-c3cnc(N)nc3)nc(N3CCOCC3)nc2n1C(C)C (10 µM),morphology score,[1],-0.0616
same,SARS-CoV-2 infection rate,[2],108% (inactive)
COc1ccccc1OCCNCC(O)COc1cccc2[nH]c3ccccc3c12 (stereo not drawn) [carvedilol] (10 µM),morphology score,[1],0.134
same,SARS-CoV-2 infection rate,[2],97.5% (inactive)
C[C@H](N)Cc1cccc(O)c1 [gepefrine] (10 µM),morphology score,[1],-0.0218
same,SARS-CoV-2 infection rate,[2],106% (inactive)
NC(=O)CN1Cc2ccccc2OC1=O [caroxazone] (10 µM),morphology score,[1],0.0974
same,SARS-CoV-2 infection rate,[2],100% (inactive)
C=CC(=O)Nc1ccc2ncnc(Nc3ccc(OCc4cccc(F)c4)c(Cl)c3)c2c1 (10 µM),morphology score,[1],-0.0546
same,SARS-CoV-2 infection rate,[2],102% (inactive)
Cc1cc(C)c(/C=C2\C(=O)Nc3ccccc32)[nH]1 [semaxanib] (10 µM),morphology score,[1],0.208
same,SARS-CoV-2 infection rate,[2],96% (inactive)
O=C(NS(=O)(=O)c1ccc(Br)s1)c1ccc(Cl)cc1Cl [tasisulam] (10 µM),morphology score,[1],0.161
same,SARS-CoV-2 infection rate,[2],109% (inactive)
Nc1ncccc1-c1nc2ccc(-c3ccccc3)nc2n1-c1ccc(C2(N)CCC2)cc1 (10 µM),morphology score,[1],0.702
same,SARS-CoV-2 infection rate,[2],29.5% (active)
Cc1cccc(N(C)C(=S)Oc2ccc3ccccc3c2)c1 [tolnaftate] (10 µM),morphology score,[1],0.136
same,SARS-CoV-2 infection rate,[2],104% (inactive)
CNCCCOc1cc(F)c(-c2c(Cl)nc3ncnn3c2N[C@@H](C)C(F)(F)F)c(F)c1 [cevipabulin] (10 µM),morphology score,[1],-0.0738
same,SARS-CoV-2 infection rate,[2],92% (inactive)
CC(C)[C@H]1c2ccc(F)cc2CC[C@@]1(CCN(C)CCCc1nc2ccccc2[nH]1)OC(=O)C1CC1 (0.833333 µM),morphology score,[1],0.0422
same,SARS-CoV-2 infection rate,[2],98% (inactive)
COc1cc(Nc2c(C#N)cnc3cc(OCCCN4CCN(C)CC4)c(OC)cc23)c(Cl)cc1Cl [bosutinib] (10 µM),morphology score,[1],0.00987
same,SARS-CoV-2 infection rate,[2],96.5% (inactive)
CNc1nc(NCc2ccc(NS(C)(=O)=O)cc2Cl)cc(-c2ccccn2)n1 (10 µM),morphology score,[1],0.193
same,SARS-CoV-2 infection rate,[2],97.5% (inactive)
COc1ccc(CNC(=O)/C=C/c2ccc3[nH]cc(CCN(C)C)c3c2)cc1 (10 µM),morphology score,[1],0.155
same,SARS-CoV-2 infection rate,[2],88.5% (inactive)
O=C(/C=C/c1cccc(S(=O)(=O)Nc2ccccc2)c1)NO [belinostat] (10 µM),morphology score,[1],0.0182
same,SARS-CoV-2 infection rate,[2],97.5% (inactive)
Cc1ncc([N+](=O)[O-])n1CC(C)O (stereo not drawn) [secnidazole] (10 µM),morphology score,[1],0.17
same,SARS-CoV-2 infection rate,[2],99% (inactive)
Ic1cc(-c2ccccc2)ncn1 [4-iodo-6-phenylpyrimidine] (10 µM),morphology score,[1],0.254
same,SARS-CoV-2 infection rate,[2],81.5% (inactive)
CC[C@H](C)[C@H](NC(=O)[C@H](Cc1ccc(O)cc1)NC(=O)[C@@H](NC(=O)[C@H](CCCNC(=N)N)NC(=O)[C@@H](N)CC(=O)O)C(C)C)C(=O)N[C@@H](Cc1c[nH]cn1)C(=O)N1CCC[C@H]1C(=O)O (10 µM),morphology score,[1],0.109
same,SARS-CoV-2 infection rate,[2],104% (inactive)
O=C(O)C(=O)O.[NH-][C@@H]1CCCC[C@H]1[NH-].[Pt+2] [oxaliplatin] (10 µM),morphology score,[1],-0.0885
same,SARS-CoV-2 infection rate,[2],112% (inactive)
CC1(C)C(=O)NC2=C1C(=O)C(=O)c1ccccc12 (0.833333 µM),morphology score,[1],-0.0548
same,SARS-CoV-2 infection rate,[2],114% (inactive)
Nc1nc(=O)c(Br)c(-c2ccccc2)[nH]1 [bropirimine] (10 µM),morphology score,[1],0.109
same,SARS-CoV-2 infection rate,[2],99.5% (inactive)
CCNCCCNCCCCNCCCNCC (0.833333 µM),morphology score,[1],0.312
same,SARS-CoV-2 infection rate,[2],80.5% (inactive)
CCCN(CCC)C1Cc2cc(OC)c(OC)cc2C1 (10 µM),morphology score,[1],0.231
same,SARS-CoV-2 infection rate,[2],109% (inactive)
